Screens deposited in PubChem BioAssay by Broad Institute.
RAD52 anneal inh = RAD52 DNA annealing inhibitors, primary screen, biochemical, FRET, single point, set 2 | DNA repair protein RAD52 homolog (Homo sapiens), P43351 | recombinant RAD52 DNA annealing, FRET fluorescence | inhibition, % at 18.7 µM | 360,000 compounds, 0.46% hits | AID 651710, 2012;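 active = every replicate showing at least 50% inhibition; inconclusive = mean inhibition at least 50% but not in every replicate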
Target sequence (P43351 whole entry, looked up): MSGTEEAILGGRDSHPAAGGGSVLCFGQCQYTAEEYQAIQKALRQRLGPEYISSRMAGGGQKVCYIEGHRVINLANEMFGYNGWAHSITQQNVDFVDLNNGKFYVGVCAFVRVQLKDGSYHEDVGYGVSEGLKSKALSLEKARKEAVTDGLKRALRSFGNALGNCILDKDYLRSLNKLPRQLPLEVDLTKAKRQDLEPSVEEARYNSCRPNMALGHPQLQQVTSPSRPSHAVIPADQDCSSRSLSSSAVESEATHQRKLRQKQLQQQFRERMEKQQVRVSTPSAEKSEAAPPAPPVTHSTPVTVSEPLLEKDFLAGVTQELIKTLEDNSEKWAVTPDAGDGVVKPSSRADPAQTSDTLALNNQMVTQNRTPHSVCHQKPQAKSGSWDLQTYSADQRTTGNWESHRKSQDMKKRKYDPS
ERAP1 inh = human ERAP1 aminopeptidase inhibitors, primary screen, biochemical, single point, plate reader. Endoplasmic reticulum aminopeptidase 1 (Homo sapiens), Q9NZ08. recombinant ERAP1, Leu-AMC fluorescence, 60 min. inhibition, % at 10.7 µM. 340,000 compounds, 0.15% hits. AID 652197, 2013;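 active = mean replicate inhibition of at least 30%, or all replicates individually reaching that 30% level; inactive = mean below 30% and not every replicate reaching it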;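 also: 0% = neutral control wells and 100% = L-leucinethiol positive control wells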
FGF22 binding = binders of human FGF22 protein, primary screen, FGF22 synaptogenesis inhibitor project, biophysical, thermal shift, single point; activity (Tm shift, normalised), % at 9.99 µM; 340,000 compounds, 1.5% hits; Fibroblast growth factor 22 (Homo sapiens), Q9HCT0; recombinant FGF22 thermal shift, SYPRO orange fluorescence; percent of sucrose octasulfate shift, DMSO zero;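 active = mean Tm shift, scaled 0 neutral to 100 positive control, at about 1.3% or above, every replicate too, limit read from the data; inconclusive = no clear call, values can overlap the other calls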
Target sequence (Q9HCT0 whole entry, looked up): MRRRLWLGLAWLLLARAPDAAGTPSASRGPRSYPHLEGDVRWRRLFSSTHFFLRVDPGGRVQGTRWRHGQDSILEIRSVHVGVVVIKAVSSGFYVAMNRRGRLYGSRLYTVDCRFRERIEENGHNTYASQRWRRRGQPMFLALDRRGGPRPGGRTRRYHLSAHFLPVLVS
DENV2 CPE rescue = inhibitors of DENV2 cytopathic effect, primary screen, cell-based, plate reader, single concentration. DENV2-infected cells, cytopathic effect rescue. CPE inhibition, % at 9.99 µM. 350,000 compounds, 1.7% hits. AID 651640, 2012; in the data active = CPE inhibition above about 20%, passing the limit was not always enough; inconclusive = no clear call, values can overlap the other calls; tested in BHK-21 cells;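 also: 0% = median of neutral control wells and 100% = median of positive control wells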
MLL AF4-AF9 inh = inhibitors of AF4 peptide binding to AF9, primary screen, biochemical, AlphaScreen, biotin-AF4 peptide, FLAG-AF9, single point. inhibition, % at 10 µM. 350,000 compounds, 0.47% hits. AID 651704, 2012;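 active = every replicate reaching a set inhibition limit, whatever the replicate mean, cut at about 25% in these data; inconclusive = mean inhibition reaches that limit but some replicates miss it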;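 also: 0% = plate neutral control median and 100% = total signal loss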
DNA binder FP = DNA-binding compounds via dye displacement, dose response, artefact control for RAD52 inhibitor project, biochemical, fluorescence polarization, cherry-pick; AC50, µM; AID 652128, 2013; Salmon sperm DNA/acridine orange FP displacement; 1,000 compounds, 8% hits; shares compounds with RAD52 anneal inh;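 active = fitted half-maximal concentration for signal loss at or below twice the highest dose tested, in every separate run, actives reach about 64 µM in these data; inconclusive = runs disagree, or flat partial signal loss, or poor fit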
Active calls of the source: *; i = inactive; ? = inconclusive; nt = no result given. The list is not random: actives were taken first. Their share in the collection is about 4%.

SMILES | RAD52 anneal inh | ERAP1 inh | FGF22 binding | DENV2 CPE rescue | MLL AF4-AF9 inh | DNA binder FP
Cc1ccc(S(=O)(=O)N[C@@H]2CC[C@H](CCNC(=O)C3CCC3)O[C@@H]2CO)cc1 | -9 | -1 | 0 | -4 | -2 | nt
Nc1ccc2nc(CCCO)[nH]c2c1 | 93* | nt | 0 | nt | 13 | i
COc1ccccc1CNC(=O)C[C@@H]1CC[C@@H](NC(=O)CN(C)C)[C@H](CO)O1 | -6 | 1 | 0 | -2 | -1 | nt
CN(C)CCNC(=O)c1cccc(-c2cnc3c(NC=O)cc(-c4ccc(C(=O)N5CCOCC5)cc4)cn23)c1 | 63* | -3 | 0 | -11 | 5 | i
O=C(C1CCCC1)N1CCC(CC2CC(c3ccc(Cl)cc3)=NO2)(C(=O)NCC2CCCCC2)CC1 (stereo not drawn) | 99* | 0 | 0 | -9 | 1 | i
COc1cc(NS(C)(=O)=O)ccc1Nc1c2ccccc2nc2ccccc12 | 55* | -48 | 0 | ? | -1 | i
CCc1nnc(NC(=O)c2ccc3ccccc3n2)s1 | -41 | -1 | 43 | 3 | -2 | nt
C=CC(=C)CC(NC)c1ccccc1 (stereo not drawn) | 59* | 3 | 0 | 0 | 28* | i
C[C@@H]1CN([C@H](C)CO)C(=O)Cc2cc(NC(=O)Nc3ccc(C(F)(F)F)cc3)ccc2O[C@@H]1CN(C)C(=O)Nc1ccc(C(F)(F)F)cc1 | 10 | -1 | 1 | -10 | -12 | nt
CC(Sc1nc2ncc(Cl)cc2[nH]1)C(=O)c1c(N)n(C)c(=O)n(C)c1=O (stereo not drawn) | -39 | -5 | 0 | -7 | -5 | nt
COc1ccc(Cn2c(C)nc([N+](=O)[O-])c2SCC(=O)O)cc1[N+](=O)[O-] | -13 | -4 | 0 | 1 | -1 | nt
CCNc1nc(NC(C)CC)nc(Oc2ccc(OCC)nn2)n1 (stereo not drawn) | -8 | -8 | -1 | 2 | -3 | nt
CCC(=O)NC(c1cccs1)c1cc([N+](=O)[O-])c2cccnc2c1O (stereo not drawn) | -55 | 0 | 0 | -11 | 10 | nt
CCc1cccc2c1Sc1ccccc1CC2N1CCNCC1 (stereo not drawn) | 55* | 10 | 0 | -16 | 15 | i
CCN1CCCC(OC(=O)c2cc(-c3ccc(C)cc3)nc3ccccc23)C1 (stereo not drawn) | 57* | -2 | 0 | 1 | 15 | i
Cc1cc(-c2cc(NC=O)c3ncc(-c4cccc(C(=O)NCCN(C)C)c4)n3c2)cc(C)c1O | 92* | 8 | 0 | -6 | 21 | i
COc1ccc(OC)c(Nc2nc(NCCO)c3ccccc3n2)c1 | 88* | 0 | 0 | -1 | 18 | i
Cc1cc(N2CCOCC2)nc2ccc(NC(=S)NC(C)C)cc12 | 53* | 1 | 0 | 18 | 3 | i
O=C(COc1ccccc1)N/N=C/c1ccc([N+](=O)[O-])o1 | -15 | 2 | 0 | 3 | 2 | nt
CCOC(=O)c1cnc2c(ccc3ccccc32)c1NCCN(C)C | 79* | -1 | 0 | 7 | 2 | i
c1ccc2c(c1)c1c(c3ccccc32)CN2CCCC2C1 (stereo not drawn) | 103* | 1 | 0 | -9 | 8 | 25µM*
CCN(CC)CCCNc1nc2ccccc2c2[nH]c3ccc(OC)cc3c12 | 105* | -33 | 0 | 13 | ? | 6.5µM*
C[C@H]1CN([C@@H](C)CO)C(=O)c2cc(C#CCN(C)C)cnc2O[C@H]1CN(C)S(=O)(=O)c1ccccc1 | -13 | -3 | nt | -5 | -2 | nt
CC(=O)N(CCN(C)C)c1nc2cc3c(cc2s1)OCCO3 | 55* | 2 | 0 | ? | 8 | i
Cc1cccn2c(=O)c3cc(C(=O)NCCN4CCOCC4)c(=N)n(CCN4CCOCC4)c3nc12 | 69* | 11 | 0 | 1 | 5 | i
SMILES | RAD52 anneal inh | ERAP1 inh | FGF22 binding | DENV2 CPE rescue | MLL AF4-AF9 inh | DNA binder FP
C/C=C/c1cccc(-c2nc(C(=O)N3CCN(C)CC3)cc3c2[C@H](CCO)N(C(=O)NC(C)C)C3)c1 | 5 | 0 | 0 | -5 | 1 | nt
CCS(=O)(=O)N1CC2(C1)[C@H](c1ccccc1)[C@H](CO)N2CCC(F)(F)F | -12 | 0 | 0 | -6 | 0 | nt
C[C@@H]1CN([C@H](C)CO)S(=O)(=O)c2ccc(-c3cccc(F)c3)cc2O[C@@H]1CN(C)S(=O)(=O)c1ccccc1 | -6 | -3 | 0 | -1 | -1 | nt
COc1ccc(-c2nc(NCCCN(C)C)c3ccccc3n2)cc1 | 87* | -1 | 0 | 30* | -12 | i
CCOP(=O)(OCC)C(NC(=O)Nc1ccccc1)c1ccccc1 (stereo not drawn) | -5 | -2 | 0 | nt | -2 | nt
CC(=O)N(C)C[C@@H]1Oc2cc(-c3ccccc3)ccc2S(=O)(=O)N([C@H](C)CO)C[C@@H]1C | -8 | -1 | 0 | -3 | -1 | nt
CCN1CCN(c2cc(C)c3cc(NC(=S)N4CC(C)CC(C)C4)ccc3n2)CC1 (stereo not drawn) | 52* | 3 | 0 | 2 | 7 | i
CCN(CC)CCCNC(=O)c1cc2c(-c3cccc(OC)c3)nn(C)c2s1 | 92* | 1 | 0 | 9 | 4 | i
CC(C)NC(=O)N(C)C[C@@H]1Oc2ccc(NS(=O)(=O)c3cn(C)cn3)cc2C(=O)N([C@H](C)CO)C[C@@H]1C | -14 | -1 | 0 | ? | -3 | nt
C[C@H](CO)N1C[C@H](C)[C@@H](CN(C)Cc2cccc(C(=O)O)c2)Oc2ncc(-c3ccccc3F)cc2C1=O | 14 | 0 | 0 | 3 | -5 | nt
CN(C)CCNC(=O)c1cccc(-c2cnc3c(NC=O)cc(-c4cccs4)cn23)c1 | 68* | 0 | 0 | 16 | 17 | i
COCC(=O)N1[C@@H](CO)[C@H](c2ccc(-c3ccccc3)cc2)C12CN(C(C)=O)C2 | -11 | 1 | 0 | -6 | -1 | nt
CC(C)N1CCc2c(sc(NC(=O)c3nc4ccccc4s3)c2C(N)=O)C1 | 68* | nt | 0 | -1 | 4 | i
CC1(C)CC(N2CCOCC2)=CC(=[N+]2CCOCC2)C1 | 0 | 22 | 0 | -6 | -5 | nt
O=C1NC[C@H](c2ccccc2)OC(=O)[C@H](Cc2ccc(F)cc2)C/C=C\C[C@@H]1CC(=O)N(CCO)Cc1ccccc1 | -13 | 14 | 0 | -7 | -1 | nt
CCN1CCN(c2cc(C)c3cc(NC(=S)N4CCCCC4)ccc3n2)CC1 | 85* | nt | 0 | -1 | 19 | i
